Bioassay records as filed in PubChem.
This is one part of a sample in which hits are shown more often than they occur.
U2OS ROS induce – cancer cell ROS induction; U2OS ROS induction, H2DCF-DA fluorescence; ROS induction (% of piperlongumine), % at 10 µM; actives 2% (n = 46,000); AID 624156; in the data active = ROS induction above about 79%, passing the limit was not always enough;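 also: 0% = DMSO vehicle median and 100% = reference compound median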
Active calls of the source: *.

SMILES	U2OS ROS induce
CCCCn1c(CCNC(=O)C(C)C)nc2ccccc21	2
COC(=O)c1ccc(NC(=O)N2CCOc3ccc(C)cc32)cc1	-14
O=C(COc1ccccc1Br)Nc1ccc(C(=O)OC2CCCCC2)cc1	-2
C[C@H]1CN([C@@H](C)CO)C(=O)Cc2cc(N(C)C)ccc2O[C@H]1CN(C)Cc1ccc(C(=O)O)cc1	-8
O=C(NCc1cccs1)c1ccc2c(c1)N(Cc1ccccc1)C(=O)CS2	0
COc1ccc2cc(C(C)C(=O)OCC(=O)N3CCCc4ccccc43)ccc2c1 (stereo not given)	12
C[C@H]1CN([C@@H](C)CO)C(=O)Cc2cc(NC(=O)CCN3CCOCC3)ccc2O[C@H]1CN(C)C	2
COc1ccc(N2CCN(C(=O)c3ccc(C#CC4(O)CCCCC4)cc3)CC2)cc1	-12
C[C@H]1CN([C@@H](C)CO)C(=O)Cc2cc(NC(=O)Nc3ccc(F)cc3)ccc2O[C@@H]1CN(C)Cc1ccc(C(=O)Nc2ccccc2N)cc1	25
COc1cc2c(cc1OC)CN(C(=O)[C@@H]1[C@H]3C(=O)O[C@H](c4ccccc4)[C@H](c4ccccc4)N3[C@H](c3ccccc3OCCO)[C@@]13C(=O)Nc1ccc(C#CC4=CCCCC4)cc13)CC2	6
C[C@@H]1CN([C@H](C)CO)C(=O)Cc2cc(NC(=O)CCCCCC(=O)Nc3ccccc3N)ccc2O[C@@H]1CN(C)Cc1ccncc1	-1
C[C@@H]1CN([C@H](C)CO)C(=O)c2cccc(NC(=O)CCCCCC(=O)Nc3ccccc3N)c2O[C@@H]1CN(C)Cc1ccccc1	2
Cc1cc(C(F)(F)F)c2c(n1)sc1c(=O)[nH]c(C)nc12	95*
COC(=O)c1c(NC(=O)C2CC(=O)NN2Cc2ccccc2)sc2c1CCC2 (stereo not given)	149*
NC(=O)c1c(NC(=O)c2cnn3c(C(F)(F)F)cc(-c4cccs4)nc23)sc2c1CCCC2	-18
CCCC(=O)Nc1ccc(-c2cn3ccccc3n2)cc1	4
O=C(Oc1nnc(SCCS(=O)(=O)c2ccc(F)cc2)n1C1CC1)c1cccs1	4
O=C(c1ccccc1)c1ccc(-c2ccccc2)cc1	11
O=C(/C=C/N1CCOCC1)c1ccc(Cl)cc1	-13
COC(=O)C(CC#Cc1ccc2c(c1)[C@]1(C(=O)N2)[C@H](c2ccc(OCCO)cc2)N2[C@H](c3ccccc3)[C@H](c3ccccc3)OC(=O)[C@H]2[C@@H]1C(=O)N1CCc2cc(OC)c(OC)cc2C1)C(=O)OC	132*
COc1ccccc1Cn1c(=S)[nH]c2cc(C(=O)N3CCC4(CC3)OCCO4)ccc2c1=O	8
Ic1ccc(Nc2nc(Nc3ccccc3)nc(N3CCOCC3)n2)cc1	50
C[C@H](CO)N1C[C@H](C)[C@H](CN(C)Cc2ccc(C(=O)O)cc2)Oc2ccc(NC(=O)Cc3cn(C)c4ccccc34)cc2C1=O	-5
C[C@@H]1CN([C@H](C)CO)C(=O)c2cccc(NC(=O)c3ccc(-c4nccs4)cc3)c2O[C@@H]1CN(C)Cc1ccc(C(=O)Nc2ccccc2N)cc1	214*
Cc1ccccc1NC(=O)COc1ccc(C)c([N+](=O)[O-])c1	114*
